# Only some compounds are listed: those with a hit (about 3.1% of all), similar ones and a draw of the others.
# p53null 32C kill: qHTS Screen for Compounds that Selectively Target Cancer Cells with p53 Mutations: Cytotoxicity of p53 Null Cells at the Permissive Temperature; Potency, µM (series often up to 46.1 µM), for the others: at the top dose activity change, negative = cytotoxicity, usual class: cytotoxic; AID 903, 2007; H1299-neo p53 null cells, ATP luminescence, 24 h, 32C; 0.62% of 55,000 active;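 further: potency means the concentration at half of the fitted maximal effect; 0% = DMSO only and -100% = full killing by 100 µM tamoxifen; nearly all actives have a fitted effect of over 55% in size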
#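 H1299-neo (p53-null) cells, 600/well, were pre-incubated overnight at 37C, then exposed to compounds at up to 46 uM for 24 hr at 32C. Viability was measured as ATP content by luminescence, and AC50 values came from Hill fits.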
# mTORC1 inh: Acumen qHTS Assay for Inhibitors of the mTORC1 Signaling Pathway in MEF (Tsc2-/-, p53-/-) Cells: Sytravon; Tsc2-/- p53-/- MEF, phospho-rpS6 immunofluorescence/PI, 24 h; Potency, µM (top dose mostly 38.3 µM), for the others: at the highest dose activity change, negative = inhibition, actives largely listed as inhibitors; 0.78% of 44,000 active; AID 493208, 2011;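 further: potency means the concentration at half of the fitted maximal effect; plate controls were DMSO for no effect and rapamycin for full effect; nearly all actives have a fitted effect of over 50% in size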
#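 Immunofluorescence of rpS6 phosphorylation in Tsc2-/-, p53-/- MEFs after 24 h compound exposure, normalized to propidium iodide signal. Activity is expressed as % positive cells, thresholded with 7.5 nM rapamycin.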
# OvCa metastasis: Primary qHTS assay for Inhibitors of ovarian cancer metastasis using an organotypic tumor microenvironment (TME) model; SKOV3ip1-GFP adhesion/invasion on 3D omental model, fluorescence; Potency, µM (titrated, usually from 45.8 µM), for inactives: top-dose activity change, negative = inhibition, hits mostly inhibitors; 0.1% of 46,000 active; AID 1963576, 2024;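 further: potency means the concentration at half of the fitted maximal effect; plate controls were DMSO wells for no effect and tomatine positive control wells for full effect; nearly all actives have a fitted effect of over 65% in size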
#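 Primary human omental fibroblast/mesothelial 3D culture pre-formed 48 h. SKOV3ip1-GFP cells added with compounds (0.36-46 umol/L), incubated 2 h RT/16 h 37 C, fixed; GFP cells quantified at 488/509 nm.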
# p53null 39C kill: qHTS Screen for Compounds that Selectively Target Cancer Cells with p53 Mutations: Cytotoxicity of p53 Null Cells at the Nonpermissive Temperature; AID 904, 2007; H1299 p53-null (neo) cells, 39C, ATPlite viability, 24 h; 0.97% of 55,000 active; Potency, µM (doses to about 46.1 µM), without a hit: top-dose activity, negative = cell killing, hits mostly cytotoxic;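 further: potency means the concentration at half of the fitted maximal effect; 0% = DMSO only and -100% = full killing by 100 µM tamoxifen; nearly all actives have a fitted effect of over 50% in size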
#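 Luminescent ATP signal reported cell survival after H1299 lines (neo, p53 null; or p53 A138V) received up to 46 uM compound and 24 hr incubation at 39C.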
# PMP22 txn: Cell-based coincidence reporter assay to measure PMP22 gene transcription in S16 Pmp22-F2sN cells - Primary screen; S16 Pmp22-F2sN Schwann cells, FLuc/NLuc coincidence luminescence, 24 h; Potency, µM (series often up to 57.5 µM), for the others: at the highest dose activity change, negative = inhibition, usual class: inhibitors; 2% of 43,000 active; active means clear falling dose curves in both reporters; inconclusive means both reporters move, but less clearly or upward; inactive means either reporter flat; the % is the NLuc reporter signal; further: potency means the concentration at half of the fitted maximal effect; on the % scale 0 is the no-effect control and ±100 the full control effect
#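 Reporter cells (S16 Pmp22-F2sN, 500–1,000 per well) exposed to compounds for 24 h, 37C, 5% CO2; lysis with FLuc read after 10 min, then Stop&Glo and NLuc read after 10 min.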
# S16 F2sN tox: Cell viability qHTS assay in S16 Pmp22-F2sN cells. 0.48% of 43,000 active. S16 Pmp22-F2sN Schwann cells viability, CellTiter-Glo, 24 h. Potency, µM (top dose mostly 57.5 µM), inactives show top-dose activity change, negative = cytotoxicity, hits mostly cytotoxic; further: potency means the concentration at half of the fitted maximal effect; on the % scale 0 is the no-effect control and ±100 the full control effect; nearly all actives have a fitted effect of over 65% in size
#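 S16 Pmp22-F2sN Schwann cells (500-1,000/well) in phenol-red-free DMEM with 10% FBS received 23 nL compound by pin tool for 24 h at 37 °C. Viability was then read as CellTiter-Glo luminescence after 15 min at room temperature.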
# NLuc saturating: Biochemical NLuc saturation counterscreen for small molecule modulators of PMP22 gene expression - Nano-Glo assay. Secreted NLuc enzyme (filtered S16 cell medium), Nano-Glo luminescence. 4% of 690 active. shares compounds with PMP22 txn. Potency, µM (doses to about 57.5 µM), inactives show top-dose activity change, negative = inhibition, usual class: inhibitors; further: potency means the concentration at half of the fitted maximal effect; on the % scale 0 is the no-effect control and ±100 the full control effect
# NLuc Km counter: Biochemical coelenterazine-based NLuc counterscreen for small molecule modulators of PMP22 gene expression - Km assay. shares compounds with PMP22 txn. 5% of 690 active. secreted NLuc enzyme, coelenterazine luminescence, Km conditions. Potency, µM (titrated, usually from 57.5 µM), without a hit: at the highest dose activity change, negative = inhibition, hits mostly inhibitors; further: potency means the concentration at half of the fitted maximal effect; on the % scale 0 is the no-effect control and ±100 the full control effect
# FLuc counter: Biochemical FLuc counterscreen for small molecule modulators of PMP22 gene expression; shares compounds with PMP22 txn; purified P. pyralis FLuc, luminescence, 10 min; Potency, µM (series often up to 57.5 µM), for inactives: top-dose activity, negative = inhibition, most hits filed as inhibitors; 690 tested, under 10 active; AID 1508640, 2021; further: % of control where 0% means no effect
# Target sequence (P08659 whole entry, looked up): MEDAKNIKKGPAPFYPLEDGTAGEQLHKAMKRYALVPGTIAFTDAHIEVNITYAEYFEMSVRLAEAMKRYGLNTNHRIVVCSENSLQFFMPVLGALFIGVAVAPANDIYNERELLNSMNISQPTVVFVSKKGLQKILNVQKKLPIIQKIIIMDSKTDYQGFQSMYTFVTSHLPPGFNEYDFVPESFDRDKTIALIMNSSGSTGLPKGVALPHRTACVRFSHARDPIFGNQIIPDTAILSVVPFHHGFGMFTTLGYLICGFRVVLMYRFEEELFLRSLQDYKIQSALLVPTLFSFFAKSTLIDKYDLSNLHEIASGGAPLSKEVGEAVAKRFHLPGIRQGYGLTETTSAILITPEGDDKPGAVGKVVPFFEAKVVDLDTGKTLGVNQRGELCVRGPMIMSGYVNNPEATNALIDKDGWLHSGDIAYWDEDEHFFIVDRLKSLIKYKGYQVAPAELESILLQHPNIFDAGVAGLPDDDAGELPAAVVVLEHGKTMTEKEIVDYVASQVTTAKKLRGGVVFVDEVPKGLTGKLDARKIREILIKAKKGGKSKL
# S16 F2sN tox cnf: Cell viability qHTS assay in S16 Pmp22-F2sN cells - Confirmatory screen; shares compounds with PMP22 txn; S16 Schwann cells viability, CellTiter-Glo ATP luminescence, 24 h; Potency, µM (series often up to 57.5 µM), for the others: at the top dose activity change, negative = viability loss, actives largely listed as cytotoxic; 7% of 690 active; AID 1508641, 2021; further: potency means the concentration at half of the fitted maximal effect; on the % scale 0 is the no-effect control and ±100 the full control effect
# PMP22 txn cnf: Cell-based coincidence reporter assay to measure PMP22 gene transcription in S16 Pmp22-F2sN cells - Confirmatory screen; shares compounds with PMP22 txn; S16 Schwann cells Pmp22-F2sN, dual luciferase, 24 h; Potency, µM (series often up to 57.5 µM), for inactives: top-dose activity change, negative = inhibition, most hits filed as inhibitors; 22% of 690 active; AID 1508646, 2021; active means clear falling dose curves in both reporters; inconclusive means both reporters move, but less clearly or upward; inactive means either reporter flat; the % is the FLuc reporter signal; further: potency means the concentration at half of the fitted maximal effect
# PMP22 HiBiT cnf: Cell-based HiBiT reporter assay to measure PMP22 protein expression in S16 Pmp22-HiBiT cells - Confirmatory screen | S16 Schwann cells Pmp22-HiBiT, luminescence, 48 h | shares compounds with PMP22 txn | 95 tested, under 10 active | Potency, µM (doses to about 27.9 µM), for inactives: top-dose activity change, negative = inhibition, usual class: inhibitors
# Target sequence (P25094 whole entry, looked up): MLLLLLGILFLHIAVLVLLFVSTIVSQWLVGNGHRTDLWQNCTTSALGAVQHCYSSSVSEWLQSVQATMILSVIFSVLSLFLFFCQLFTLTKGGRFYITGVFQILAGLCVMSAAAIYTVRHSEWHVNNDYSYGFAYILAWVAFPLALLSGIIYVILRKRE
# The depositor's hits bear a star; i = inactive; ? = inconclusive; · = no result shown. Unless noted, the call rests on the fitted dose curve; in most records, active means well fitted curve in the direction sought with a large enough effect; inconclusive means small, poorly fitted or top-dose-only effect, or another doubt; inactive means no such curve, though single readings can be large; an effect the other way counts as inactive or inconclusive.
SMILES,p53null 32C kill,mTORC1 inh,OvCa metastasis,p53null 39C kill,PMP22 txn,S16 F2sN tox,NLuc saturating,NLuc Km counter,FLuc counter,S16 F2sN tox cnf,PMP22 txn cnf,others
CCn1c(=O)c2c(nc(C=Cc3ccc(OC)c(OC)c3)n2C)n(CC)c1=O,·,·,-9%,·,·,·,·,·,·,·,·,
CCOc1ccc(CCNC(=O)Cn2c(-c3cccs3)cc3ccccc32)cc1OCC,-8%,-1%,-2%,-1%,?,-8%,·,·,·,·,·,
O=C(NCCCN1CCN(c2ccc(F)cc2)CC1)c1ccc2nc(Cc3ccccc3)oc2c1,3%,-4%,-17%,-7%,16µM*,-10%,-18%,3%,0%,-13%,?,
Cc1ccc2sc(N(Cc3cccnc3)C(=O)CCS(=O)(=O)c3ccccc3)nc2c1C,-11%,-4%,?,5%,?,?,·,·,·,·,·,
Nc1nc(Nc2ccc(S(N)(=O)=O)cc2)nn1C(=O)c1c(F)cccc1F,·,·,24%,·,·,·,·,·,·,·,·,
COc1cc(NC(=O)CC2C(=O)OCCN2Cc2ccccc2)cc(OC)c1 (stereo unspecified),·,-15%,i,·,-25%,0%,·,·,·,·,·,
Cn1cc(CN(C(=O)Nc2ccccc2)C2CCCCC2)c2ccccc21,-5%,-6%,33%,?,9.5µM*,?,?,?,-26%,-16%,?,
CCCCN(C)CCCNC(=O)c1ccc2nc(N3CCCCC3)sc2c1,-2%,-11%,17%,-16%,-2%,4%,·,·,·,·,·,
Cc1cccc(N2CCN(C(=O)C3CCN(S(=O)(=O)c4ccc5c(c4)oc(=O)n5C)CC3)CC2)c1C,5%,0%,i,4%,20µM*,-15%,-5%,3%,2%,-15%,-28%,
O=C(Nc1cccc(C(F)(F)F)c1)c1cc(-c2ccc(Cl)cc2)on1,1%,-25%,17%,16%,-23%,21%,·,·,·,·,·,
CCOc1cc(CNc2ccc(O)cc2)cc(Br)c1OCc1ccccc1,12%,-8%,0%,?,8.5µM*,?,?,?,-11%,11%,15µM*,PMP22 HiBiT cnf=-11%
Cc1ccc(NC(=O)Cn2c(=O)n(Cc3ccco3)c(=O)c3ccc(C(=O)NC4CCCC4)cc32)c(C)c1,-3%,-2%,-12%,-18%,?,5%,·,·,·,·,·,
CC(=O)c1c(C)oc2ccc(N(C(=O)Oc3ccccc3)S(=O)(=O)c3ccc(C(C)(C)C)cc3)cc12,25%,-15%,15%,25%,13µM*,2%,-14%,-6%,-2%,-5%,?,
Cc1ccc(CN(Cc2cccn2-c2nnc(N3CCCC3=O)s2)C(=O)Nc2ccccc2C(F)(F)F)cc1,5%,0%,-3%,17%,19µM*,?,?,?,0%,-2%,-22%,
CS[C@H]1SC[C@@H]2C(=O)N(C)[C@H](C(C)C)C(=O)OC[C@H](NC(=O)c3cnc4ccccc4n3)C(=O)N[C@H](C)C(=O)N(C)[C@@H]1C(=O)N(C)[C@H](C(C)C)C(=O)OC[C@H](NC(=O)c1cnc3ccccc3n1)C(=O)N[C@H](C)C(=O)N2C,·,·,5%,·,·,·,·,·,·,·,·,
CCOc1cc(-c2nnc(SCC(=O)NCc3ccccc3)nc2-c2ccc(OC)c(OCC)c2)ccc1OC,14%,-14%,1%,4%,8.9µM*,7%,?,?,0%,5%,?,
Cc1cccc(-n2ncc3c(Nc4c(C)cc(C)cc4C)ncnc32)c1,25%,?,-8%,7%,-29%,-18%,·,·,·,·,·,
CCCC(=O)Nc1nnc(SCc2cc(=O)c3ccc(C)cc3[nH]2)s1,0%,?,-19%,2%,6.8µM*,-22%,?,?,-12%,-23%,?,

# High-throughput results as filed in PubChem.
